Hits are enriched below; roughly 3.1% of the tested compounds scored in any of these assays.
GLS inh: qHTS for Inhibitors of Glutaminase (GLS) | Glutaminase kidney isoform, mitochondrial (Homo sapiens), O94925 | GLS enzymatic activity, qHTS titration | 410,000 compounds, 0.21% hits | Potency, µM (titrated, usually from 45.5 µM), without a hit: at the top dose activity change, negative = inhibition, most hits filed as inhibitors; further: potency means the concentration at half of the fitted maximal effect
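Read-out is an Amplex red fluorescence increase coupled through glutamate oxidase and HRP, measured before and after 30 min room-temperature incubation. hKGA is in 45 mM KH2PO4 (pH 8.2) with 0.02% Tween-20; glutamine added as 1mM solution.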
VDR inhibitor: Inhibitors of the vitamin D receptor (VDR): qHTS. VDR-SRC2-3 peptide fluorescence polarization, 2 h. Potency, µM, without a hit: max response, negative = inhibition, actives largely listed as inhibitors. 400,000 compounds, 0.93% hits. AID 504847, 2011; further: potency means the concentration at half of the fitted maximal effect
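The screen uses fluorescence polarization to detect compounds that interfere with recruitment of the SRC2-3 coactivator peptide to VDR; plates are read after 2 h at room temperature.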
PI4K2A block: qHTS for small molecular inhibitors of PI4K2A; 420,000 compounds, 0.13% hits; Phosphatidylinositol 4-kinase type 2-alpha (Homo sapiens), Q9BTU6; purified PI4K2A, ADP-Glo luminescence, 1 h; stronger effect = lower value; activity change, negative = inhibition, % at 76.9 µM; in the data active means activity change below about -50%; inconclusive means mostly about -30% to -49%;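 further: -100% = wells without enzyme as full effect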
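In this quantitative HTS, ADP production by PI4K2A was quantified luminescently after 1 h at ambient temperature; 100 microM adenosine served as plate-quality control.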
PLK1 PBD block: qHTS for Inhibitors of PLK1-PDB (polo-like kinase 1 - polo-box domain): Primary Screen; Potency, µM, for inactives: max response, negative = inhibition, usual class: inhibitors; Serine/threonine-protein kinase PLK1 (Homo sapiens), P53350; 360,000 compounds, 2.8% hits; Plk1 PBD binding of FITC phosphopeptide, fluorescence polarization; further: potency means the concentration at half of the fitted maximal effect; series mostly up to about 57 µM; nearly all actives have a fitted effect of over 65% in size
GCN5L2 inh: qHTS Assay for Inhibitors of GCN5L2. GCN5L2 HAT assay, ThioGlo1 CoA-SH fluorescence. Potency, µM (doses to about 58.9 µM), without a hit: at the highest dose activity change, negative = inhibition, most hits filed as inhibitors. 390,000 compounds, 0.21% hits; further: potency means the concentration at half of the fitted maximal effect
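Enzyme at 20nM final was mixed with library compounds for 15 min at room temperature. Peptide H3(1-25) at 75uM, acetyl-CoA at 70uM and ThioGlo1 at 50uM were then added. Plates were read immediately and after 20 min (Ex340nm/Em540nm).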
* hit, by the source's call. Unless noted, the call rests on the fitted dose curve; in most records, active means well fitted curve in the direction sought with a large enough effect; inconclusive means small, poorly fitted or top-dose-only effect, or another doubt; inactive means no such curve, though single readings can be large; an effect the other way counts as inactive or inconclusive. Unless noted, on the % scale 0 is the no-effect control and ±100 the full control effect.

O=C(NCCc1ccc(Cl)cc1)c1cc(-c2ccncc2)nc2ccccc12 was read as GLS inh -6%, VDR inhibitor -4%, PI4K2A block 3, PLK1 PBD block -18% and GCN5L2 inh -2%.
Screening O=C(O)c1ccc(CSCc2ccccc2Cl)o1 returned GLS inh 14%, VDR inhibitor inconclusive, PI4K2A block -2, PLK1 PBD block 21µM* and GCN5L2 inh 9%.
O=C(O)C/C(=C\c1cc2c(cc1Br)OCO2)c1nc2ccccc2s1 was read as GLS inh 1%, VDR inhibitor -13%, PI4K2A block -2, PLK1 PBD block 24µM* and GCN5L2 inh -9%.
For Cc1cc2c(cc1S(=O)(=O)N(C)CC(=O)Nc1cccc(C#N)c1)OCC(=O)N2 the results were GLS inh -4%, VDR inhibitor 8%, PI4K2A block 5 and GCN5L2 inh 0%.
Cc1nc(-c2coc3c(O)c(O)ccc3c2=O)cs1 was read as VDR inhibitor -10%.
For O=C(NCc1ccc(F)c(F)c1)C1CCCN(c2nc3ccccc3o2)C1 (centres undefined) the results were PI4K2A block -2.
`C#CCn1c(=O)c2c(nc(/C=C/c3cccc(OC)c3)n2C)n(CCCOP(=O)(O)O)c1=O` gave VDR inhibitor -12% and GCN5L2 inh 0%.
COc1ccc(-c2csc(N3CCN(c4cc5c(cc4Cl)nc(-c4ccncc4)n5CCOCCO)CC3)n2)cc1 was read as GLS inh 7%, VDR inhibitor -24%, PI4K2A block -10, PLK1 PBD block 27µM* and GCN5L2 inh -6%.
For CCN(CC)CCCNC(=O)CSc1nc2cccnc2n1C the results were PI4K2A block -1.
O=C(CSc1nc2[nH]c(=O)cc(O)c2s1)Nc1nncs1 was read as GLS inh 0%, VDR inhibitor -15%, PI4K2A block 2 and PLK1 PBD block 30µM*.
COc1cc(NC(=S)NCCc2c[nH]c3ccccc23)c(OC)cc1Cl was read as GLS inh 15%, VDR inhibitor -1%, PI4K2A block -3, PLK1 PBD block 1% and GCN5L2 inh -1%.
OCc1nn2c(c1Br)NC(c1ccccc1)CC2C(F)(F)F (centres undefined) was read as GLS inh 10%, VDR inhibitor inconclusive, PI4K2A block -29, PLK1 PBD block 7.5µM* and GCN5L2 inh -3%.
Screening COc1cc(C=C2C(=O)OC(C)(C)OC2=O)ccc1OCC(=O)Nc1ccccc1 returned GLS inh -4%, VDR inhibitor -5%, PI4K2A block 3, PLK1 PBD block 19µM* and GCN5L2 inh 5%.
Screening Cc1cc(-c2ccc(Cl)cc2Cl)c(C#N)c(=O)[nH]1 returned GLS inh 2%, VDR inhibitor inconclusive, PI4K2A block 0, PLK1 PBD block 17µM* and GCN5L2 inh 0%.
Screening O=C(O)c1cc2n(n1)C(C(F)(F)F)CC(C1CC1)N2 (centres undefined) returned GLS inh -15%, VDR inhibitor inconclusive, PI4K2A block 1, PLK1 PBD block 24µM* and GCN5L2 inh 2%.
Screening COC(=O)c1ccc(NC(=O)c2cccc(OC)c2)cc1 returned GLS inh -6%, VDR inhibitor -10%, PI4K2A block -51*, PLK1 PBD block 1% and GCN5L2 inh -5%.
For O=c1[nH]nc(N/N=C/c2ccc(Cl)cc2Cl)c(=O)[nH]1 the results were GLS inh -7%, VDR inhibitor inconclusive, PI4K2A block 4, PLK1 PBD block 24µM* and GCN5L2 inh -7%.
COc1ccc(-c2cc(-c3nnc(SCC(=O)Nc4ccccc4-c4ccccc4)n3N)[nH]n2)cc1 was read as PI4K2A block 2.

Assay outcomes as filed in PubChem BioAssay.
